# Data as given in PubChem BioAssay (EPA / NIEHS).
# Records with an inconclusive call do not appear. Activity calls are given as the source filed them. Rule for the calls, unless noted: active = hit-call score of the fitted dose curve at least 0.9, where 1 is the maximum; inconclusive = response in the unintended direction; inactive = score below 0.9.
# Experiments:
# [1] = biological target: mouse Estrogen Receptor alpha (Era), Esr1 (gene 13982) (UniProt P19785); test: NVS_NR_mERa: NovaScreen (NVS) Nuclear Receptor Binding Assay for mouse Estrogen Receptor alpha (Era) (AID 2283378);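 note: hit means loss of bound radioligand signal relative to DMSO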
# Procedure, shortened: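 Measurements come from scintillation counting after filtration, taken 18 hours after chemicals were added to a cell-free mouse Era preparation with radioligand. Screening was duplicate at 25 uM, with concurrent positive and negative controls and confirmatory concentration series for actives.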
# [2] = biological target: Estrogen receptor beta (Homo sapiens) (UniProt Q92731); test: OT_ER_ERbERb_1440: Odyssey Thera (OT) 24-hour HEK293T Protein-Complementation Assay for Estrogen Receptor-beta/-beta Homodimer (AID 2283380);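 note: fluorescence gain from ER beta LBD homodimer complementation read by laser scanning cytometry; scored as signal increase over DMSO baseline for both agonists and antagonists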
# Procedure, shortened: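 HEK293T cells stably expressing human ER-beta LBD (aa 310-547) PCA homodimer pair, dosed 24 h; formaldehyde-fixed, Draq5-stained. Readout: increase in nuclear (agonist) or nuclear plus cytoplasmic (antagonist) fluorescence intensity versus DMSO, gain-of-signal fitting.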
# [3] = biological target: Estrogen receptor (Homo sapiens) (UniProt P03372); test: OT_ERa_GFPERaERE_0480: Odyssey Thera (OT) 8-hour HeLa Transcription Induction Assay for Estrogen Receptor (AID 2283381; active = hit-call score of the fitted dose curve at least 0.9, where 1 is the maximum; inactive = score below 0.9)
# Procedure, shortened: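 Fluorescent reporter signal, imaged by microscopy and scored with image-analysis algorithms, was taken 8 h after chemical dosing of HeLa cells; activity was fitted upward relative to DMSO.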
# [4] = biological target: Bile acid receptor (Homo sapiens) (UniProt Q96RI1); test: OT_FXR_FXRSRC1_0480: Odyssey Thera (OT) 8-hour HEK293T Protein-Complementation Assay for Farnesoid X receptor/SRC-1 Co-activator (AID 2283383)
# Procedure, shortened: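 Human kidney HEK293T cells carried FXR/SRC-1 fragment-complementation constructs. Compounds were added and incubated 8 h. Reporter reassembly upon receptor–co-activator interaction was then quantified by fluorescence, with curves fitted in the positive direction relative to DMSO.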
# [5] = biological target: Bile acid receptor (Homo sapiens) (UniProt Q96RI1); test: OT_FXR_FXRSRC1_1440: Odyssey Thera (OT) 24-hour HEK293T Protein-Complementation Assay for Farnesoid X receptor/SRC-1 Co-activator (AID 2283384)
# Procedure, shortened: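 Compounds are applied to human kidney HEK293T cells expressing bait and prey fused to reporter protein fragments; after 24 h, reconstituted reporter fluorescence is measured. Activity is fitted as signal gain over DMSO.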
# [6] = biological target: Agonist Androgen Response Element (ARE), AR (gene 367) (UniProt P10275); test: OT_AR_ARELUC_AG_1440: Odyssey Thera (OT) 24-hour CHO-K1 Luciferase Assay for Agonist Androgen Response Element (ARE) (AID 2283379)
# Procedure, shortened: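 Seed CHO-K1 cells; dose compounds for 24 h; add D-luciferin plus ATP in PBS; read luminescence. Signal increase relative to vehicle defines agonist activity, with at least 3 replicate wells per sample.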
# [7] = biological target: Estrogen receptor (Homo sapiens) (UniProt P03372); test: OT_ERa_GFPERaERE_0120: Odyssey Thera (OT) 2-hour HeLa Transcription Induction Assay for Estrogen Receptor (AID 2283382)
# Procedure, shortened: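 HeLa, 384-well, 2 h chemical exposure; GFP reporter induction (ERE), fluorescence microscopy; high content image analysis; positive fitting direction vs DMSO.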
# Sequence of Bile acid receptor (Homo sapiens) (Q96RI1 whole entry, looked up, the tested form may be a part): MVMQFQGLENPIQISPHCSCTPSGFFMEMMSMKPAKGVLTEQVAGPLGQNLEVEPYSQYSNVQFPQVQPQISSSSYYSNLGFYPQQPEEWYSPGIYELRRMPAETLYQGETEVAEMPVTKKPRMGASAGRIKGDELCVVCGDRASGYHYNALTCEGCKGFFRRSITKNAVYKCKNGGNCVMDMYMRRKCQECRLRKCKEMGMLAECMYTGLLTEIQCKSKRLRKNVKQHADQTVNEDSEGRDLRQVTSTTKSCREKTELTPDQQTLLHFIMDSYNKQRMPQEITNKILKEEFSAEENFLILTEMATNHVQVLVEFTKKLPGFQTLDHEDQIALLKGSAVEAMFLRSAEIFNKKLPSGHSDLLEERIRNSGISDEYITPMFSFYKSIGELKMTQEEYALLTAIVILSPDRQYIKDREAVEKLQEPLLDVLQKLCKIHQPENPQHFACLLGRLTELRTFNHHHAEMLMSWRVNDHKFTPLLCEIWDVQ
# Sequence of Estrogen receptor beta (Homo sapiens) (Q92731 whole entry, looked up, the tested form may be a part): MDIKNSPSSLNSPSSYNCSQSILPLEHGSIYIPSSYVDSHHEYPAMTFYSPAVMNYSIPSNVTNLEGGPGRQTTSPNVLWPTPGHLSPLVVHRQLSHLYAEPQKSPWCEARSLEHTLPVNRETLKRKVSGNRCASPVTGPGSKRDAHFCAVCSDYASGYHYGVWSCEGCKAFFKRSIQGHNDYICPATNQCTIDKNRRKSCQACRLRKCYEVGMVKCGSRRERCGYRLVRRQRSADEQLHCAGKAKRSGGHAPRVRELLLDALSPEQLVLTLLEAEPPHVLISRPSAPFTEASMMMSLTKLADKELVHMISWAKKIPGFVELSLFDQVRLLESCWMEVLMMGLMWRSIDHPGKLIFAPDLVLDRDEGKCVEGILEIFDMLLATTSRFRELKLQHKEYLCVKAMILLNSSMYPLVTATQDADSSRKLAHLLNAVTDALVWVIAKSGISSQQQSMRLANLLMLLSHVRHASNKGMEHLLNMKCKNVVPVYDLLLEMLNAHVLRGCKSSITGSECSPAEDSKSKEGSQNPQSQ
# Sequence of Estrogen receptor (Homo sapiens) (P03372 whole entry, looked up): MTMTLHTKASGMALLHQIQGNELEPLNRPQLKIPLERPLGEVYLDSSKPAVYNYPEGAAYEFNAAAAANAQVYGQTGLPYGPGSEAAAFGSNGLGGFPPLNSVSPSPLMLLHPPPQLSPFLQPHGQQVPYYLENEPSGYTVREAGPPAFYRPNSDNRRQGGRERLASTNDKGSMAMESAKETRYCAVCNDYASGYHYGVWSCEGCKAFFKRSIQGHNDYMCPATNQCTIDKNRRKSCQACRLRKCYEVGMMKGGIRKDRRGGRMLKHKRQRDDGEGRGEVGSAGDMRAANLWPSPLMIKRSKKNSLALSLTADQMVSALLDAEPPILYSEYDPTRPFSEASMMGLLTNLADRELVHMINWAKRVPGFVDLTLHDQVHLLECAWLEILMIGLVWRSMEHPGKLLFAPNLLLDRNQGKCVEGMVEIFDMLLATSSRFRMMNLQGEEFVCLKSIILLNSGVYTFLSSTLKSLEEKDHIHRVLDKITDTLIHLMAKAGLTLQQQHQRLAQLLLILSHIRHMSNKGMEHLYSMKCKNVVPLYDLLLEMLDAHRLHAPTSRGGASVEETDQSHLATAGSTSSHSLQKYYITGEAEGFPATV
# Sequence of Agonist Androgen Response Element (ARE), AR (gene 367) (P10275 whole entry, looked up): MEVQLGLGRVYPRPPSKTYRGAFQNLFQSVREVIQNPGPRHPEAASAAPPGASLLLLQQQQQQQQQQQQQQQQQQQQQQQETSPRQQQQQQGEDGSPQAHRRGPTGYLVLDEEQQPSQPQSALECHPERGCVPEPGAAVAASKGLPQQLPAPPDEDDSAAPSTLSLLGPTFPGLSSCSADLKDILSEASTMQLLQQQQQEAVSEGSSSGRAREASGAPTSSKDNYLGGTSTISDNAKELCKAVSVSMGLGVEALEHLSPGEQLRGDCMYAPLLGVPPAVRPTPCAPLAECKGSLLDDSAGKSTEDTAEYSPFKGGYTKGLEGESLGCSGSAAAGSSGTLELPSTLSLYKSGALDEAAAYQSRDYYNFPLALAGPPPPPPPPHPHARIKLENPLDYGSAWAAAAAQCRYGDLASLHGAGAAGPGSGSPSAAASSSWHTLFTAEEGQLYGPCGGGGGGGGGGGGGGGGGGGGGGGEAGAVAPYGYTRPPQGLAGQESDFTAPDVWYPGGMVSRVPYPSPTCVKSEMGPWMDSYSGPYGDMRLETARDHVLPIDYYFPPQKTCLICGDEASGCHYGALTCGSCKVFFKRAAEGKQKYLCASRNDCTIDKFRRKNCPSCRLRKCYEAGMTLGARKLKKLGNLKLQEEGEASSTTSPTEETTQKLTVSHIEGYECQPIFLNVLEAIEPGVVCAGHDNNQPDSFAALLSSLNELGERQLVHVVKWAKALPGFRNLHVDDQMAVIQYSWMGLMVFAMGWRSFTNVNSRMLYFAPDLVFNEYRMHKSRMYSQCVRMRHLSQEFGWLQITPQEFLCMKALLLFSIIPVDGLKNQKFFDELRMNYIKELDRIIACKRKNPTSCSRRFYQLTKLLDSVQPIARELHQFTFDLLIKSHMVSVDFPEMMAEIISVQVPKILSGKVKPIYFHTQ
# Sequence of mouse Estrogen Receptor alpha (Era), Esr1 (gene 13982) (P19785 whole entry, looked up): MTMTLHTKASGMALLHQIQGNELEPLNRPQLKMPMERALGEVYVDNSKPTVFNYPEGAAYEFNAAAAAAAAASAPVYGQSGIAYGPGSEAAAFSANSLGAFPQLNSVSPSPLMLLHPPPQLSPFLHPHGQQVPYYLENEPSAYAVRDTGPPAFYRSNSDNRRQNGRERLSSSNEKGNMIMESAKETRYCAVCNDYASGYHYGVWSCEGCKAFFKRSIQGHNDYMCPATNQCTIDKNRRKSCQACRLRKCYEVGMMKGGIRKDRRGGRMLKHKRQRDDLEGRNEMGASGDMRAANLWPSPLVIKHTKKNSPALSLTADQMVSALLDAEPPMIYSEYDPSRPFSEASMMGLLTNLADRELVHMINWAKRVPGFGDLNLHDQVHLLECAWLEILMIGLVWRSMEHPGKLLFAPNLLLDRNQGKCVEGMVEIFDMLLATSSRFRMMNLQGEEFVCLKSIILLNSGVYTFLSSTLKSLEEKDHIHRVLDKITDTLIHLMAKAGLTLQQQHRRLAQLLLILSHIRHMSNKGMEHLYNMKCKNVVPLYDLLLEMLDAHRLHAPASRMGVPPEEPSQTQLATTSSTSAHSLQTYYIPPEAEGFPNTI
structure (smiles),measurement,setting,value
COC(=O)c1ccccc1C(=O)OC,outcome,[1],inactive
same,outcome,[2],inactive
same,outcome,[3],inactive
same,outcome,[4],inactive
same,outcome,[5],inactive
CS/C(C)=N/OC(=O)N(C)SN(C)C(=O)O/N=C(\C)SC,outcome,[6],inactive
same,outcome,[2],inactive
same,AC50,[3],93.3 µM (active)
same,outcome,[5],inactive
Cc1ccc(-c2c(Cl)nc(C#N)n2S(=O)(=O)N(C)C)cc1,outcome,[6],inactive
same,outcome,[2],inactive
same,outcome,[3],inactive
same,outcome,[4],inactive
same,outcome,[5],inactive
CC(C)C1(C)N=C(c2nc3ccccc3cc2C(=O)O)NC1=O (configuration not stated),outcome,[2],inactive
same,outcome,[3],inactive
same,outcome,[4],inactive
same,outcome,[5],inactive
CC(C)(C)c1ccc(CSc2cnn(C(C)(C)C)c(=O)c2Cl)cc1,outcome,[2],inactive
same,outcome,[3],inactive
same,AC50,[4],5.14 µM (active)
same,outcome,[5],inactive
COP(=S)(OC)Oc1nc(Cl)c(Cl)cc1Cl,outcome,[2],inactive
same,outcome,[3],inactive
same,outcome,[7],inactive
same,outcome,[4],inactive
CCOc1cc(Oc2ccc(C(F)(F)F)cc2Cl)ccc1[N+](=O)[O-],outcome,[2],inactive
same,outcome,[3],inactive
same,outcome,[4],inactive
same,outcome,[5],inactive
CCc1nn(C)c(C(=O)NCc2ccc(C(C)(C)C)cc2)c1Cl,outcome,[2],inactive
same,outcome,[3],inactive
same,outcome,[7],inactive
same,AC50,[4],0.578 µM (active)
CCCN(CCC)c1c([N+](=O)[O-])cc(S(N)(=O)=O)cc1[N+](=O)[O-],outcome,[2],inactive
same,outcome,[3],inactive
O=C(O)c1nc(Cl)ccc1Cl,outcome,[3],inactive
CCCC1COC(Cn2cncn2)(c2ccc(Cl)cc2Cl)O1 (configuration not stated),outcome,[6],inactive
same,outcome,[3],inactive
same,outcome,[4],inactive
CC(Oc1ccc(Cl)cc1Cl)C(=O)O (configuration not stated),outcome,[3],inactive
same,outcome,[7],inactive
same,outcome,[4],inactive
COC(=O)C(C)Oc1ccc(Oc2ccc(Cl)cc2Cl)cc1 (configuration not stated),outcome,[2],inactive
same,AC50,[4],66.2 µM (active)
same,outcome,[5],inactive
COc1cnc(OC)n2nc(NS(=O)(=O)c3c(OCC(F)F)cccc3C(F)(F)F)nc12,outcome,[2],inactive
same,outcome,[3],inactive
C=CCC1=C(C)[C@@H](OC(=O)[C@@H]2[C@@H](C=C(C)C)C2(C)C)CC1=O,outcome,[3],inactive
same,outcome,[7],inactive
same,AC50,[4],16.6 µM (active)
same,AC50,[5],50 µM (active)
COC(=O)N(OC)c1ccccc1COc1ccn(-c2ccc(Cl)cc2)n1,outcome,[2],inactive
same,outcome,[3],inactive
same,outcome,[7],inactive
same,AC50,[4],1.54 µM (active)
same,AC50,[5],1.45 µM (active)
Fc1ccc(Oc2ccnc3cc(Cl)cc(Cl)c23)cc1,outcome,[2],inactive
same,outcome,[3],inactive
same,AC50,[4],12.6 µM (active)
same,AC50,[5],29.1 µM (active)
OC(c1ccc(Cl)cc1)(c1cncnc1)c1ccccc1Cl (configuration not stated),outcome,[2],inactive
same,AC50,[3],12.1 µM (active)
O=C(O)COc1nc(Cl)c(Cl)cc1Cl,outcome,[3],inactive
same,outcome,[4],inactive
CCON=C(CC)C1=C(O)CC(c2c(C)cc(C)cc2C)CC1=O (configuration not stated),outcome,[6],inactive
same,outcome,[3],inactive
same,outcome,[7],inactive
same,outcome,[4],inactive
same,outcome,[5],inactive
Cc1c(F)c(F)c(COC(=O)C2C(/C=C(\Cl)C(F)(F)F)C2(C)C)c(F)c1F (configuration not stated),outcome,[2],inactive
same,outcome,[3],inactive
same,outcome,[4],inactive
same,outcome,[5],inactive
COP(N)(=O)SC (configuration not stated),outcome,[2],inactive
same,outcome,[3],inactive
same,outcome,[7],inactive
same,outcome,[4],inactive
same,outcome,[5],inactive
COC(=O)C=C(C)OP(=O)(OC)OC,outcome,[2],inactive
same,outcome,[3],inactive
same,outcome,[7],inactive
same,outcome,[4],inactive
same,outcome,[5],inactive
N#Cc1cc(Br)c(O)c(Br)c1,outcome,[3],inactive
CNC(=S)S,outcome,[2],inactive
same,outcome,[3],inactive
CNC(=O)ON=CC(C)(C)SC,outcome,[3],inactive
same,outcome,[4],inactive
same,outcome,[5],inactive
CCOP(=S)(OCC)SCn1c(=O)oc2cc(Cl)ccc21,outcome,[2],inactive
same,outcome,[3],inactive
same,AC50,[4],17.9 µM (active)
same,AC50,[5],12 µM (active)
C#CCOS(=O)OC1CCCCC1Oc1ccc(C(C)(C)C)cc1 (configuration not stated),outcome,[2],inactive
same,outcome,[3],inactive
same,AC50,[4],21.4 µM (active)
same,AC50,[5],31.1 µM (active)
CCNc1nc(Cl)nc(NCC)n1,outcome,[2],inactive
same,outcome,[3],inactive
same,outcome,[4],inactive
same,outcome,[5],inactive
